PubChem BioAssay AID2551 (National Center for Advancing Translational Sciences (NCATS), 2010)
In all, about 310,000 compounds went through this assay and about 17,000 (5.5%) were called active. About 11% were inconclusive and are not listed. Many of the other results were omitted from the sample, so actives are more common in it than they were. Values without a mark were called inactive. Calls come from the whole dose curve; as a rule, active = well fitted inhibition curve with a large enough effect; inconclusive = small, poorly fitted or top-dose-only effect, or effect the other way; inactive = no such curve, though single readings can be large or run the other way.

target: Nuclear receptor ROR-gamma (Mus musculus) (UniProt P51450); test: qHTS for inhibitors of ROR gamma transcriptional activity; settings: Drosophila S2 Gal4-RORgamma UAS-luciferase reporter, 20 h; series mostly up to 53.6 µM; activity change, negative = inhibition: at the top concentration; note: nearly all actives have a fitted effect of over 60% in size
Outline: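 Luminescence from a UAS-regulated Photinus luciferase reporter in stably transfected Drosophila Schneider cells is measured; decreased signal marks ROR gamma inhibition. Fusion expression is induced by 700 uM copper sulfate for 20 hr.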
% is set by controls: 0 for no effect and ±100 for the full control effect; potency is the fitted concentration of half-maximal effect.

Chain of Nuclear receptor ROR-gamma (Mus musculus) (P51450 whole entry, looked up, the tested form may be a part): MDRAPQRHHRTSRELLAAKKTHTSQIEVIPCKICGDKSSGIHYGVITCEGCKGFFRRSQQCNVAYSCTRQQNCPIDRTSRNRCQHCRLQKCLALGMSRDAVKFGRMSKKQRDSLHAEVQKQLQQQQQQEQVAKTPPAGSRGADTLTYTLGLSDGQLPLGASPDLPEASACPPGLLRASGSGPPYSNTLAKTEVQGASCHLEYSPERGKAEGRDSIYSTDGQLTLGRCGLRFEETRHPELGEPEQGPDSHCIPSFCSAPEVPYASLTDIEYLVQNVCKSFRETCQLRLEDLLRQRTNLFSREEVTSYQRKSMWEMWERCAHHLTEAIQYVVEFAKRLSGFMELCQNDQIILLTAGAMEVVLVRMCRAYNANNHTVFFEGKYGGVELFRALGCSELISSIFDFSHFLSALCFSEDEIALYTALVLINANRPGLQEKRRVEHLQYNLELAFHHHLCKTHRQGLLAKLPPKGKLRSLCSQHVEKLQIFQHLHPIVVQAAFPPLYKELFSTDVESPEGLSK

SMILES | activity change, negative = inhibition | Potency
COc1ccc(CCNC(=O)NS(=O)(=O)c2ccc(C)cc2)cc1OC | -25.4% | 
COc1ccnc2c1c(=O)n(Cc1cccc(F)c1)c(=O)n2C | -8.83% | 
Cc1cc(C)c2nc(N3CCC(C(=O)NCCN4CCOCC4)CC3)sc2c1 | 7.01% | 
N#Cc1c(N2CCCCC2)nc(N)c2c(N)nc(SCC(=O)O)cc12 |  | 3.98 µM (active)
Cc1cc(NC(=O)CN2CCCC(C)C2)n(-c2nc3ccccc3s2)n1 (stereo not given) |  | 1.58 µM (active)
CCn1c(O)c(N=NC2=NC(=O)CS2)c2cc(C)ccc21 |  | 4.47 µM (active)
COc1ccc(C(=O)NC(C)Cn2nc(C)cc2C)cc1OC1CCN(C(C)=O)CC1 (stereo not given) | 4.79% | 
Cc1cccc(NC(=S)N2CCC(c3nc4ccccc4s3)CC2)c1 |  | 12.6 µM (active)
C=CCn1c(COc2cccc3cccnc23)nnc1SCC(=O)OC | 4.22% | 
CC(=O)Oc1ccc2c(=O)oc(-c3ccc([N+](=O)[O-])cc3)nc2c1 | -18.3% | 
O=C(Cc1ccc(Cl)c(Cl)c1)Nc1ccc(SC(F)F)cc1 | 26.4% | 
CCN(CC(=O)Nc1ccc(Cl)c(S(=O)(=O)N(C)C)c1)Cc1nc2ccccc2c(=O)[nH]1 |  | 12.6 µM (active)
C/C(=N\NC(=O)CNc1cccc2ccccc12)c1ccc(Br)s1 | -40.1% | 
CC(NS(=O)(=O)c1ccccc1)c1n[nH]c(=S)n1-c1ccccc1 (stereo not given) | -25.6% | 
O=C(Nc1ccccc1Cl)Nc1cccc2cccnc12 | 19.6% | 
Cc1cc(C(=O)N/N=C/c2ccccc2[N+](=O)[O-])c(C)o1 | 14.4% | 
O=C(CCCN1CCc2[nH]c3ccc(F)cc3c2C1)c1ccc(F)cc1 | -24.2% | 
COc1cc(NC(=O)CN2C(=O)NC(C)(c3ccc(OC(F)F)cc3)C2=O)cc(OC)c1OC (stereo not given) | 44% | 
COCC(=O)N1CCCC(C(=O)c2ccc(C(F)(F)F)cc2)C1 (stereo not given) | -16.9% | 
COc1ccc(CCN2C(=O)c3[nH]nc(-c4ccccc4O)c3C2c2ccc(C)cc2)cc1OC (stereo not given) | -39.7% | 
O=C(Nc1ccc(Cl)cn1)c1cnn2cccnc12 | 11.5% | 
O=C(CCCOc1ccc(Cl)cc1Cl)NNC(=O)C1CCC1 | 8.12% | 
Cc1[nH]c(C)c(S(=O)(=O)N2CCN(c3cccc(C(F)(F)F)c3)CC2)c1C(=O)N1CCCCC1 | -4.17% | 
COc1ccc(/C=N/Nc2cc(N3CCOCC3)nc(C)n2)c(OC)c1 | 21.5% | 
Cc1ccc(-c2ccc(/C=N/NC(=O)CN3CCOCC3)o2)cc1[N+](=O)[O-] | -112% | 
O=C(c1ccco1)N1CCN(C(=O)c2cc(-c3ccccc3F)no2)CC1 | 28.9% | 
COCCN(C(=O)CCC(=O)Nc1nccs1)C(C(=O)NCCC(C)C)c1ccc(F)cc1 (stereo not given) | 1.64% | 
COCCn1c(SCC(=O)Nc2nc(C)cs2)nnc1C(C)C | 2.07% | 

SMILES | activity change, negative = inhibition | Potency
CCCC(=O)Nc1nnc(-c2ccccc2)o1 |  | 7.94 µM (active)
CCOc1ccccc1OCCCNCc1ccccc1 | -1.61% | 
CC(C)CC[n+]1ccn(C2=C([O-])c3ccccc3C(=O)/C2=N\S(=O)(=O)c2ccccc2)c1 |  | 11.2 µM (active)
O=C(NCC(=O)N1CCC2(CC1)NCCc1[nH]cnc12)c1ccc(Br)cc1 | -10.7% | 
CC(NC(=S)Nc1ccccc1)C(c1cccs1)N1CCOCC1 (stereo not given) |  | 11.2 µM (active)
CC1CN(C(=S)Nc2ccccc2F)CC(C)O1 (stereo not given) | 13% | 
C=CCn1c(COc2ccccc2C)nnc1SCC(=O)O | -3.71% | 
COc1cc2[nH]c(=O)n(Cc3ccc(C(=O)NC4CCN(Cc5ccccc5)CC4)cc3)c(=O)c2cc1OC | 6.06% | 
Cc1cc(=O)n2nc(N3CCC(C(=O)Nc4c(F)c(F)c(F)c(F)c4F)CC3)sc2n1 | 8.27% | 
Cc1ccsc1C(=O)OCC(=O)c1cc(C)n(CC2CCCO2)c1C (stereo not given) |  | 3.98 µM (active)
O=C(NCc1nnc(SCC(=O)N2CCCCCC2)o1)c1ccc(F)cc1 | -17.1% | 
CCN(CC)c1ccc(/C=N/NC(=O)CNC(=O)c2cccnc2)cc1 | 11.4% | 
Cc1cccc(NC(=O)c2nc(S(=O)(=O)Cc3ccccc3)ncc2Cl)c1 |  | 7.08 µM (active)
O=C(Cn1nc(C(=O)O)c2ccccc2c1=O)Nc1ccc(F)cc1 | 18.6% | 
Cc1ccc(N=Nc2c(C)[nH]n(-c3ccccc3)c2=O)cc1 | 7.28% | 
C=CCc1ccccc1OCC(O)CN1CCN(CCO)CC1 (stereo not given) | 7.01% | 
Brc1ccc(OCCn2ccnc2)cc1 | -28% | 
CCOc1ccccc1N1CN(Cc2ccccc2)CNC1=S |  | 4.47 µM (active)
COc1cccc(NC(=S)N(CCc2c(C)[nH]c3ccccc23)Cc2ccco2)c1 |  | 11.2 µM (active)
CCS(=O)(=O)N1Cc2ccccc2CC1C(=O)Nc1ccc(OC)cc1OC (stereo not given) | 16% | 
CN(Cc1nc2ccccc2c(=O)[nH]1)Cc1cc(=O)oc2ccc3ccccc3c12 | -40.8% | 
CCCCNC(=O)c1ccc(-n2c(=S)[nH]c3ccccc3c2=O)cc1 | -16.4% | 
COC(=O)Cn1c(O)c(N=NC(=O)OC)c2ccccc21 | 7.4% | 
CCc1ccccc1NC(=O)c1ccc2snnc2c1 | -1.7% | 
COc1cccc(C(=O)N/N=C(\C)c2cccc(NC(=O)c3ccc(F)cc3)c2)c1OC | 19% | 
Nc1cc(N)nc(SCc2ccc(Cl)cc2)n1 | 31.9% | 
CC(c1ccccn1)N(CCN(C)C)C(=S)Nc1ccccc1F (stereo not given) | -43.2% | 
